In PubChem BioAssay (Tox21):
Records with an inconclusive call do not appear. Activity calls are given as the source filed them. Unless noted, the call rests on the fitted dose curve; in most records, active means well fitted curve in the direction sought with a large enough effect in the repeat runs; inconclusive means weak or mixed curves; inactive means no such curve, though single readings can be large; an effect the other way counts as inactive or inconclusive.

Key:
[1] = Human pregnane X receptor (PXR) small molecule agonists, qHTS cell viability counter screen (AID 1346977); further: nearly all actives have a fitted effect of over 50% in size
Summary of the method: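 Cytotoxicity counter screen run in the same wells as the PXR luciferase assay, using PXR-Luc HepG2 cells in charcoal-stripped serum medium. Viability: CellTiter-Fluor fluorescence after 24hr compound treatment.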

[2] = Caspase-3/7 induction in HepG2 cells by small molecules, qHTS assay (AID 1346978); further: nearly all actives have a fitted effect of over 15% in size
Summary of the method: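 Wild-type HepG2 cells (2,000/well) were settled 5 h at 37 C, 5% CO2, then exposed to compounds in DMSO for 17 h. Caspase-3/7 activity was read by luminescence 30 min after adding Caspase-Glo 3/7 reagent at room temperature.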

[3] = Caspase-3/7 induction in CHO-K1 cells by small molecules, qHTS assay (AID 1346980); further: nearly all actives have a fitted effect of over 15% in size
Summary of the method: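 Wild-type cells were seeded at 1,500 per well and settled 5 hr at 37 C, 5% CO2, then exposed to DMSO-dissolved compounds for 17 hr. Caspase-Glo 3/7 reagent was added, and luminescence was read after 30min at room temperature.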

[4] = Caspase-3/7 induction in HepG2 cells by small molecules, qHTS cell viability counter screen (AID 1346981); further: series mostly up to about 92 µM; nearly all actives have a fitted effect of over 30% in size
Summary of the method: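 In this quantitative HTS counter screen, compounds delivered in DMSO were left on unmodified HepG2 cells for 16 hr at 37 C. Viability was then determined fluorometrically with CellTiter-Fluor, in parallel with caspase-3/7 induction in the same wells.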

[5] = target: Cytochrome P450 2D6 (Homo sapiens) (UniProt P10635); assay: Cytochrome P450 Family 2 Subfamily D Member 6 (CYP2D6) small molecule antagonists: luciferase reporter qHTS assay (AID 1671196); further: series mostly up to about 120 µM; nearly all actives have a fitted effect of over 50% in size
Summary of the method: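 Test chemicals meet CYP2D6 plus proluciferin substrate (10 min, RT); NADPH regenerating solution then drives turnover for 1 h. Detection reagent halts the reaction; luminescence measured after 20 min.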

[6] = target: Cytochrome P450 2C19 (Homo sapiens) (UniProt P33261); assay: Cytochrome P450 Family 2 Subfamily C Member 19 (CYP2C19) small molecule antagonists: luciferase reporter qHTS assay (AID 1671197); further: nearly all actives have a fitted effect of over 65% in size; further: potency means the concentration at half of the fitted maximal effect
Summary of the method: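 Relative luminescence units recorded 20 min after the detection reagent stopped a 1 h, 37C CYP2C19 reaction on proluciferin substrate, which was started by NADPH regeneration following 10 min room-temperature compound preincubation; ketoconazole positive control.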

[7] = target: Cytochrome P450 2C9 (Homo sapiens) (UniProt P11712); assay: Cytochrome P450 Family 2 Subfamily C Member 9 (CYP2C9) small molecule antagonists: luciferase reporter qHTS assay (AID 1671198); further: nearly all actives have a fitted effect of over 50% in size; further: potency means the concentration at half of the fitted maximal effect
Summary of the method: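 CYP2C9 activity was measured with a P450-Glo proluciferin substrate. Enzyme–substrate mix was held with compound for 10 min at room temperature, then NADPH regeneration solution was added for 1 h at 37C. Luciferin product was read as luminescence.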

[8] = target: Cytochrome P450 1A2 (Homo sapiens) (UniProt P05177); assay: Cytochrome P450 Family 1 Subfamily A Member 2 (CYP1A2) small molecule antagonists: luciferase reporter qHTS assay (AID 1671199); further: nearly all actives have a fitted effect of over 50% in size; further: potency means the concentration at half of the fitted maximal effect
Summary of the method: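 Steps: enzyme-substrate mix dispensed; test compounds and furafylline control pinned in; 10 min room temperature; NADPH regeneration solution added, 1 h; reaction stopped with luciferin detection reagent; luminescence read after 20 min.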

[9] = target: Voltage-gated inwardly rectifying potassium channel KCNH2 (Homo sapiens) (UniProt Q12809); assay: Human Ether-a-go-go-Related Gene (hERG) channel small molecule antagonists: fluorescence cell-based qHTS assay (AID 1671200)
Summary of the method: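 Fluorescence at 540 nm emission (480 nm excitation) was recorded kinetically for 2 min at 1-second intervals once the thallium-containing stimulus reached cells previously loaded with FluxOR II dye.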

[10] = target: Cytochrome P450 3A4 (Homo sapiens) (UniProt P08684); assay: Cytochrome P450 Family 3 Subfamily A Member 4 (CYP3A4) small molecule antagonists: luciferase reporter qHTS assay (AID 1671201); further: nearly all actives have a fitted effect of over 50% in size; further: potency means the concentration at half of the fitted maximal effect
Summary of the method: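 qHTS, 1536-well. CYP3A4 + proluciferin substrate, cpd 10 min RT → NADPH regen 1 h RT → detection reagent 20 min → luminescence (RLU). Ketoconazole positive control.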

[11] = qHTS assay to identify small molecule antagonists of the TGF-beta/Smad signaling pathway - cell viability counter screen (AID 1346824); further: nearly all actives have a fitted effect of over 50% in size
Summary of the method: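 SBE-bla HEK 293T cells were plated overnight at 37 C, then given compounds in DMSO plus TGF-beta1 (added as 0.25 ng/mL solution) for 5 hr. After the bla read, CellTiter-Glo was added to the same wells and luminescence read after 30 min at room temperature.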

[12] = qHTS assay to identify small molecule agonists of the TGF-beta/Smad signaling pathway (AID 1346859; active means well fitted activation curve with a large enough effect in the signal ratio in the repeat runs, not every such curve was filed as active; the % refers to the signal ratio; further: series mostly up to about 77 µM)
Summary of the method: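 Reporter line: HEK 293T with stably integrated SBE-controlled beta-lactamase. Compound exposure lasts 5 hr at 37 C and 5% CO2; substrate loading follows for 2 hr at room temperature, with emission read at 460 and 530 nm.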

[13] = target: Thyrotropin-releasing hormone receptor (Homo sapiens) (UniProt P34981); assay: qHTS assay to identify small molecule antagonists of the thyrotropin-releasing hormone receptor (TRHR) signaling pathway (AID 1346877; active means well fitted inhibition curve with a large enough effect in the repeat runs, not every such curve was filed as active; further: series mostly up to about 51 µM)
Summary of the method: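 Kinetic fluorescence (3 min, 1 s resolution) following stimulation with TRH at 1 nM final; HEK293 cells bearing human TRHR; 5 min compound preincubation at RT; concentration-response over 15 points, triplicates.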

[14] = Caspase-3/7 induction in CHO-K1 cells by small molecules, qHTS cell viability counter screen (AID 1346979); further: nearly all actives have a fitted effect of over 35% in size
Summary of the method: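 Cytotoxicity counter screen run in parallel with the caspase-3/7 assay: CHO-K1 cells, 16hr compound treatment at 37C, then CellTiter-Fluor for 1hr before fluorescence reading.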

[15] = target: Nuclear receptor subfamily 1 group I member 2 (Homo sapiens) (UniProt O75469); assay: Human pregnane X receptor (PXR) small molecule agonists, qHTS assay (AID 1346982); further: nearly all actives have a fitted effect of over 35% in size
Summary of the method: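 Reporter HepG2 cells expressing PXR-Luc are cultured in charcoal-stripped FBS (5%), treated with compounds for 24 hr at 37 C, and assayed by ONE-Glo luminescence after 30 min at room temperature.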

[16] = target: Nuclear receptor subfamily 1 group I member 2 (Rattus norvegicus) (UniProt Q9R1A7); assay: Rat pregnane X receptor (rPXR) activation by small molecules, qHTS assay (AID 1346983); details: rPXR luciferase reporter cells, One-Glo luminescence, 24 h; max activation: stronger effect = higher value; further: nearly all actives have a fitted effect of over 20% in size
Summary of the method: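 Cell-based rPXR luciferase reporter assay, 2,000 cells per well, rested 5hr at 37 C before compound addition in DMSO, then 24 hr at 37 C. One-Glo reagent was added and luminescence read after 30 min at room temperature.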

[17] = target: Nuclear receptor subfamily 1 group I member 2 (Homo sapiens) (UniProt O75469); assay: CYP3A4 induction through human pregnane X receptor (PXR) by small molecules, qHTS assay (AID 1346984); further: nearly all actives have a fitted effect of over 40% in size
Summary of the method: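 Induction measured in HepG2-based DPX-2 cells co-expressing human PXR and a CYP3A4 promoter-driven luciferase. After a 24-hour compound exposure, cells received CYP3A4 luciferin substrate at 3uM final for 3 hours, and light output was then recorded.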

[18] = target: Nuclear receptor subfamily 1 group I member 2 (Homo sapiens) (UniProt O75469); assay: Human pregnane X receptor (PXR) activation by small molecules, qHTS assay (AID 1346985); further: nearly all actives have a fitted effect of over 40% in size
Summary of the method: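 DPX-2 cells (HepG2 co-transfected with a PXR response element and a CYP3A4-promoter luciferase construct) were seeded at 2,000 per well, rested 5 hr at 37C, then exposed to DMSO-dissolved compounds for 24 hr. Activation was read as luciferase luminescence.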

[19] = target: Thyrotropin-releasing hormone receptor (Homo sapiens) (UniProt P34981); assay: qHTS assay to identify small molecule agonists of the thyrotropin-releasing hormone receptor (TRHR) signaling pathway (AID 1346891; calls by dose curve;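 further: HEK293 cells expressing TRHR with calcium dye readout; series mostly up to about 58 µM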)
Summary of the method: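 Cells: TRHR-Hek293, seeded and incubated 18 h. Dye loading: 2 h at 37 °C. Compound added from DMSO stock by pin tool. Read-out: kinetic calcium fluorescence over 3 min.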

[20] = qHTS assay to identify small molecule agonists of the TGF-beta/Smad signaling pathway - cell viability counter screen (AID 1346829); further: top concentration of the series differs between compounds; nearly all actives have a fitted effect of over 45% in size
Summary of the method: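 Tox21 qHTS format: SBE-bla HEK 293T cells treated with DMSO-dissolved compounds for 5 hr; CellTiter-Glo luminescence after 30 min at room temperature.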
On the % scale 0 is the no-effect control and ±100 the full control effect.

Nuclear receptor subfamily 1 group I member 2 (Homo sapiens), sequence (O75469 whole entry, looked up): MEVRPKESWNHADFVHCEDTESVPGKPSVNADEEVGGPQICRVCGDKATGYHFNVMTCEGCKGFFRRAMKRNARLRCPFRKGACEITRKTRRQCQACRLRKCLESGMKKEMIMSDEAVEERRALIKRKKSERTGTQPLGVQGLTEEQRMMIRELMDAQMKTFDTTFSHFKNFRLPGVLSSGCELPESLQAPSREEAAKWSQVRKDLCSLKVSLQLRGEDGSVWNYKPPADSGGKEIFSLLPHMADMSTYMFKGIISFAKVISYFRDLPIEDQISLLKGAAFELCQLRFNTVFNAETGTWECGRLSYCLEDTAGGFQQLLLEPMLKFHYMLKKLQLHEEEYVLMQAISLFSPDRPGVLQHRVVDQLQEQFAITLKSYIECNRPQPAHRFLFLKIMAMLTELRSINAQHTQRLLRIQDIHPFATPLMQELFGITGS
Voltage-gated inwardly rectifying potassium channel KCNH2 (Homo sapiens), sequence (Q12809 whole entry, looked up): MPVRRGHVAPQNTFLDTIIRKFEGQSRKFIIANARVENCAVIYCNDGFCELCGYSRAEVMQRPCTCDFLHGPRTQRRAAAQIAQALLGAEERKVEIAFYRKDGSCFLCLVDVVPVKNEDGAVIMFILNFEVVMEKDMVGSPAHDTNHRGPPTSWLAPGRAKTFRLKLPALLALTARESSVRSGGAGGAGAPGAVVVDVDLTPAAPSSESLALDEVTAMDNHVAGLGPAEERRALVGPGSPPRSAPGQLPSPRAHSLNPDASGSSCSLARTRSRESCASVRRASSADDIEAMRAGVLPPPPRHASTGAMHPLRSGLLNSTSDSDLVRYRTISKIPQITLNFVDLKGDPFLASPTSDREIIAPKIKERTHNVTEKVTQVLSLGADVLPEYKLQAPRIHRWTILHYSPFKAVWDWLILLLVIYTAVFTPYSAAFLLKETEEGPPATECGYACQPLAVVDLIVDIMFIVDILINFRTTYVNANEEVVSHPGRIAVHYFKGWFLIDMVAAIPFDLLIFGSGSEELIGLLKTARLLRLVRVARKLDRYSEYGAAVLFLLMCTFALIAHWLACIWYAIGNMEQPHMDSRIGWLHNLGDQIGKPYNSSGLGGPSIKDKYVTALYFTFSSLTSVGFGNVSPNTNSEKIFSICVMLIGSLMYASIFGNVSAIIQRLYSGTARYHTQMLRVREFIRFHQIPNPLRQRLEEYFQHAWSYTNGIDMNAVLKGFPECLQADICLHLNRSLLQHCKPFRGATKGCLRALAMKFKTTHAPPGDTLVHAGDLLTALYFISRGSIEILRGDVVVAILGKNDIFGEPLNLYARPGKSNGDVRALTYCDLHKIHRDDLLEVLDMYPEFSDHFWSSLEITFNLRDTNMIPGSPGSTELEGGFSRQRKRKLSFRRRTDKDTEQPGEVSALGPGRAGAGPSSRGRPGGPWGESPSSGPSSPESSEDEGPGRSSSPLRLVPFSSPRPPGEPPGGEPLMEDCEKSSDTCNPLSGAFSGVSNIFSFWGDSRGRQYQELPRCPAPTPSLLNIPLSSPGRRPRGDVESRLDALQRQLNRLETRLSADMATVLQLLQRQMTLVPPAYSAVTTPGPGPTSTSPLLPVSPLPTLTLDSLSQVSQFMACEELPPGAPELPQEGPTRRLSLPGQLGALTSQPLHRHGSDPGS
Cytochrome P450 2C19 (Homo sapiens), sequence (P33261 whole entry, looked up): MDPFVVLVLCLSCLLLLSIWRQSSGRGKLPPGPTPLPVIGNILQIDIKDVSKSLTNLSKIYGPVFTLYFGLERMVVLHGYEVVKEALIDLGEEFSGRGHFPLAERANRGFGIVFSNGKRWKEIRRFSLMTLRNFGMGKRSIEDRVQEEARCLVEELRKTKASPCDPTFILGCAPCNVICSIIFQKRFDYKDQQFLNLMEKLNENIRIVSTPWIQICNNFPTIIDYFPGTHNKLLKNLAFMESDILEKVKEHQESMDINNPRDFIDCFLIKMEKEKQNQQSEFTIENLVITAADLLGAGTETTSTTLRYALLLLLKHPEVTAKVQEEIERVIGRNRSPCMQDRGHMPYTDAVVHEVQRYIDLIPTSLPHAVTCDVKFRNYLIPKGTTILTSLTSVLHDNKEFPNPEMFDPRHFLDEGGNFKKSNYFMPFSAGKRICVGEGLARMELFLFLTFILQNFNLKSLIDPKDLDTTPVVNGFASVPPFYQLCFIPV
Cytochrome P450 2D6 (Homo sapiens), sequence (P10635 whole entry, looked up): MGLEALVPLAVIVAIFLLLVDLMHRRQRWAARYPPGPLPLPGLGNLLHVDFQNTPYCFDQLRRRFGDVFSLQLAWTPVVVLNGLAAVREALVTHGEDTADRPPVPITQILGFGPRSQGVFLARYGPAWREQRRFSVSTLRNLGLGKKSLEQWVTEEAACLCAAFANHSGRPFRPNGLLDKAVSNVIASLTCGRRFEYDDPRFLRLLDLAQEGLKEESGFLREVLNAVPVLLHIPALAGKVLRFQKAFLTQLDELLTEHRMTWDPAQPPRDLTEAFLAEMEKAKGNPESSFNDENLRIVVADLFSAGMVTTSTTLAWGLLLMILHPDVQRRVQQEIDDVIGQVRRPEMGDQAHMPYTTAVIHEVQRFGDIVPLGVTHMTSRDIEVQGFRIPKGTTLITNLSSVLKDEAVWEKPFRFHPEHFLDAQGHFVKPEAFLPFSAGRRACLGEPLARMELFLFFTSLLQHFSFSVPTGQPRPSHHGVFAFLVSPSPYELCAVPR
Cytochrome P450 3A4 (Homo sapiens), sequence (P08684 whole entry, looked up): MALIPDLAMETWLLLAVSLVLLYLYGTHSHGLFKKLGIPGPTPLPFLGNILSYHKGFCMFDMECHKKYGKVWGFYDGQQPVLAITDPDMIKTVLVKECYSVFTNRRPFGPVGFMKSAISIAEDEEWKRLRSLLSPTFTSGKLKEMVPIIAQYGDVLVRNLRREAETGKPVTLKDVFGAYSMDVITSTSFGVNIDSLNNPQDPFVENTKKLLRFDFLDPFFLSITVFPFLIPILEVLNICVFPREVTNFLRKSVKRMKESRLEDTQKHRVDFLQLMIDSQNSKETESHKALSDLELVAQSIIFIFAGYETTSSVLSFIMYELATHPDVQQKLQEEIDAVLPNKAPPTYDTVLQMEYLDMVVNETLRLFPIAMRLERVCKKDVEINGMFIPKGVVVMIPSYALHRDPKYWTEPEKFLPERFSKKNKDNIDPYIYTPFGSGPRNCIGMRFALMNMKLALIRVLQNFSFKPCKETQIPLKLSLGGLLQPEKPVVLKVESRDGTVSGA
Cytochrome P450 2C9 (Homo sapiens), sequence (P11712 whole entry, looked up): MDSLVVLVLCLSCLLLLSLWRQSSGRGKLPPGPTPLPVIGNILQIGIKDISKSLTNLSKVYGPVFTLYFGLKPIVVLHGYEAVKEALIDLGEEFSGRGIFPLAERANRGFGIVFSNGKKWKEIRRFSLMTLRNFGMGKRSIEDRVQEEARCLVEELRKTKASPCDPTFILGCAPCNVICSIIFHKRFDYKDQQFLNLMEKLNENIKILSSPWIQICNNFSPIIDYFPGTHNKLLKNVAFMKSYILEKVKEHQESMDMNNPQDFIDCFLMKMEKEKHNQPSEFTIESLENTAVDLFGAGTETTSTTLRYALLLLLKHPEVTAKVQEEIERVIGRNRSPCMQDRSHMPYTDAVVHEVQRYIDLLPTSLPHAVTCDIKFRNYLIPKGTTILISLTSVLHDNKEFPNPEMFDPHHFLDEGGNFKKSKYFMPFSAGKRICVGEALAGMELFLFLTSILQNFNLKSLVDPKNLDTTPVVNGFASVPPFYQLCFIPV
Thyrotropin-releasing hormone receptor (Homo sapiens), sequence (P34981 whole entry, looked up): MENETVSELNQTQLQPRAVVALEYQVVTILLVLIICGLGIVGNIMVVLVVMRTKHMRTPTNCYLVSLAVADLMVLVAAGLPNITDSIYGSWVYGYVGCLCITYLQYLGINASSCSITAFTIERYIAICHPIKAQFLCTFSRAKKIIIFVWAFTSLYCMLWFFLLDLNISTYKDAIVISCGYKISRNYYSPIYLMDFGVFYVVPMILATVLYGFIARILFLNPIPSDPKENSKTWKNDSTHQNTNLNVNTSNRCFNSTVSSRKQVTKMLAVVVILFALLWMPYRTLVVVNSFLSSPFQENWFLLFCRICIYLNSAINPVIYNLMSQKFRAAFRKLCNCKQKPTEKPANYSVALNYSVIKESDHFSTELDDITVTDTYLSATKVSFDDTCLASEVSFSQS
Cytochrome P450 1A2 (Homo sapiens), sequence (P05177 whole entry, looked up): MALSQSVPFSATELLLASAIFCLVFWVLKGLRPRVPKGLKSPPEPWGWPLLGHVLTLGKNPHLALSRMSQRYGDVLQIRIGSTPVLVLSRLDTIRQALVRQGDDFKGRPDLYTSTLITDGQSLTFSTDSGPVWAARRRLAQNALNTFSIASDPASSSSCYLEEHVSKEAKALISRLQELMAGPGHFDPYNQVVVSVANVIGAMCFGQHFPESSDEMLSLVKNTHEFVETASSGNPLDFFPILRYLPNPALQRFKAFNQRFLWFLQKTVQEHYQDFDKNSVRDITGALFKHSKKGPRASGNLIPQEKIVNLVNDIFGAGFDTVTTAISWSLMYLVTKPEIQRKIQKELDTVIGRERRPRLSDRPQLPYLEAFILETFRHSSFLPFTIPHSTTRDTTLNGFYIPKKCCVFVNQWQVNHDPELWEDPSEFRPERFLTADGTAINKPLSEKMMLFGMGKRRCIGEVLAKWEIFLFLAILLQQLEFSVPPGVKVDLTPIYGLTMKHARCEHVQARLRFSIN
Nuclear receptor subfamily 1 group I member 2 (Rattus norvegicus), sequence (Q9R1A7 whole entry, looked up): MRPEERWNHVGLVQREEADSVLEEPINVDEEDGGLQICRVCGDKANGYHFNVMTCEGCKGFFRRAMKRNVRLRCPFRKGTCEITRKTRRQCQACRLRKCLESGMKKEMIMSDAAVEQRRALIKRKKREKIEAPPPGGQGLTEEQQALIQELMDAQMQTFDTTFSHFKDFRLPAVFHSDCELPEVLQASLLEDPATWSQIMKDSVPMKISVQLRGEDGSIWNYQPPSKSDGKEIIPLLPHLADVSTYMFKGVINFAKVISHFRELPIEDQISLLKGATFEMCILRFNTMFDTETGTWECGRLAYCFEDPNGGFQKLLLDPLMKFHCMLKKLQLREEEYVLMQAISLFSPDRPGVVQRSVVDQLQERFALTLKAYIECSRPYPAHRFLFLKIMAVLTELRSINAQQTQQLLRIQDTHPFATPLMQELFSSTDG

CCCCOC(=O)C(C)OC(=O)CCC (centres undefined)
inactive: Potency [1] | outcome [2] | outcome [3] | Potency [4] | Potency [5] | Potency [6] | Potency [7] | Potency [8] | Potency [9] | Potency [10]

CC(=O)OCC(=O)[C@@]1(O)[C@H](OC(C)=O)C[C@H]2[C@@H]3CCC4=CC(=O)C=C[C@]4(C)[C@@]3(F)[C@@H](O)C[C@@]21C
inactive: outcome [11] | outcome [12] | outcome [13] | Potency [1] | outcome [2] | Potency [14] | outcome [3] | Potency [4] | Potency [15] | Potency [5] | Potency [6] | Potency [7] | Potency [8] | Potency [9]

Cc1ccccc1C
active: Potency [6] 81.7 µM
inactive: outcome [11] | outcome [12] | Potency [1] | outcome [2] | Potency [14] | outcome [3] | Potency [15] | Potency [5] | Potency [7] | Potency [9] | Potency [10]

CCCCC[Si](OCC)(OCC)OCC
active: Potency [6] 25.2 µM | Potency [7] 31.7 µM | Potency [10] 12.6 µM
inactive: outcome [11] | Potency [1] | outcome [2] | Potency [14] | outcome [3] | Potency [4] | Potency [15] | Potency [5] | Potency [9]

O=C(/C=C/c1ccccc1)NCCO
inactive: outcome [11] | outcome [13] | Potency [1] | outcome [2] | outcome [3] | Potency [4] | max activation [16] -0.885% | outcome [17] | Potency [18] | Potency [9] | Potency [10]
active: Potency [6] 15.5 µM | Potency [8] 11.5 µM

Nc1cc(Cl)cc(S(=O)(=O)O)c1O
inactive: outcome [11] | outcome [12] | outcome [13] | outcome [19] | Potency [1] | Potency [14] | outcome [3] | Potency [4] | Potency [5] | Potency [9] | Potency [10]
active: Potency [6] 41 µM | Potency [7] 20.6 µM

CCC1COC(=O)O1 (centres undefined)
inactive: outcome [11] | outcome [19] | Potency [1] | outcome [2] | Potency [14] | outcome [3] | Potency [4] | Potency [6] | Potency [7] | Potency [9] | Potency [10]

O=C(O)CCNC(=O)c1ccccc1
inactive: outcome [20] | outcome [12] | outcome [13] | outcome [19] | Potency [1] | Potency [14] | outcome [3] | Potency [4] | Potency [15] | Potency [5] | Potency [6] | Potency [7] | Potency [8] | Potency [9] | Potency [10]

CCCCCCCCOC(C)=O
inactive: outcome [11] | outcome [12] | Potency [1] | outcome [2] | Potency [14] | outcome [3] | Potency [4] | Potency [5] | Potency [7] | Potency [8] | Potency [9] | Potency [10]

CNC(=O)NC
inactive: outcome [12] | Potency [1] | Potency [14] | outcome [3] | Potency [4] | Potency [15] | Potency [5] | Potency [7] | Potency [9] | Potency [10]

CN[C@@H]1[C@@H](O)[C@@H](O[C@@H]2[C@H](O)[C@H](O[C@H]3OC(CN)=CC[C@H]3N)[C@@H](N)C[C@H]2N)OCC1(C)O (some centres undefined)
inactive: outcome [11] | Potency [1] | Potency [14] | outcome [3] | Potency [4] | Potency [9]

CN(C)CCCNCCC#N
inactive: outcome [20] | outcome [13] | Potency [1] | outcome [2] | Potency [14] | outcome [3] | Potency [4] | Potency [15] | Potency [5] | Potency [7] | Potency [9] | Potency [10]

CC(C)=CC(C)(C)C
inactive: outcome [20] | outcome [12] | outcome [13] | outcome [19] | Potency [1] | outcome [2] | Potency [14] | outcome [3] | Potency [15] | Potency [5] | Potency [6] | Potency [9] | Potency [10]

CCCCCC1CCCC(=O)O1 (centres undefined)
active: Potency [6] 79.6 µM
inactive: outcome [11] | outcome [12] | Potency [1] | outcome [2] | Potency [14] | outcome [3] | Potency [15] | Potency [5] | Potency [7] | Potency [9] | Potency [10]

CC(C)c1ccccc1O
inactive: outcome [11] | Potency [1] | outcome [2] | Potency [14] | outcome [3] | Potency [4] | Potency [15] | Potency [5] | Potency [6] | Potency [9] | Potency [10]

CCC(=O)OCCC(C)CCC=C(C)C (centres undefined)
active: Potency [6] 20 µM | Potency [7] 25.2 µM | Potency [8] 39.9 µM | Potency [10] 12.6 µM
inactive: outcome [11] | outcome [12] | Potency [1] | outcome [2] | Potency [14] | outcome [3] | Potency [4] | Potency [15] | Potency [9]

CCCCC(CC)C(=O)OC(C)C (centres undefined)
inactive: outcome [20] | outcome [12] | outcome [13] | outcome [19] | Potency [1] | outcome [2] | Potency [14] | outcome [3] | Potency [4] | Potency [15] | Potency [5] | Potency [6] | Potency [9] | Potency [10]

Cc1c(C(C)C)c(=O)n(-c2ccccc2)n1C
active: Potency [6] 43.6 µM
inactive: outcome [11] | outcome [12] | Potency [1] | outcome [2] | Potency [14] | outcome [3] | Potency [4] | Potency [15] | max activation [16] -1.17% | outcome [17] | Potency [18] | Potency [7] | Potency [8] | Potency [9] | Potency [10]
